Read-out in assay [1]: Urokinase-type plasminogen activator receptor (uPAR), PLAUR (gene 5329)
Nature of the assay: BSK_4H_uPAR: BioMAP Diversity Plus: 4H Assay for Urokinase-type plasminogen activator receptor (uPAR) Biomarker Activity (AID 2283030). The note with it: primary human endothelial cells (HUVEC); actives raise or lower the signal. Summed up: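 Primary human umbilical vein endothelial cells were exposed to chemical for 24 h before cell-surface uPAR was quantified by ELISA. Activity was fitted bidirectionally against the DMSO negative control baseline.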

Read-out in assay [2]: Vascular endothelial growth factor receptor 2 (Homo sapiens) (UniProt P35968)
Nature of the assay: BSK_4H_VEGFRII: BioMAP Diversity Plus: 4H Assay for Vascular endothelial growth factor receptor 2 (VEGFR2) Biomarker Activity (AID 2283031). As to conditions: primary human endothelial cells (HUVEC); actives raise or lower the signal. Summed up: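 Primary human umbilical vein endothelial cells in the BioMAP 4H system were dosed with test chemical, and 24 h later VEGFRII was measured by ELISA. Activity was fitted bidirectionally against DMSO as negative control and baseline.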

Read-out in assay [3]: Human Leukocyte Antigen - DR isotype (HLADR), HLA-DRA (gene 3122)
Put plainly: BSK_BE3C_HLADR: BioMAP Diversity Plus: BE3C Assay for Human Leukocyte Antigen - DR isotype (HLADR) Biomarker Activity (AID 2283032). As to conditions: primary human bronchial epithelial cells; actives raise or lower the signal. Summed up:
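Human primary bronchial epithelial cells in the BE3C system were exposed to chemicals for 24 h, after which HLA-DR levels were quantified by ELISA. Activity was fitted bidirectionally, gain or loss of signal, against DMSO as negative control and baseline.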

Read-out in assay [4]: Vascular cell adhesion molecule 1 (VCAM1), VCAM1 (gene 7412)
Put plainly: BSK_4H_VCAM1: BioMAP Diversity Plus: 4H Assay for Vascular cell adhesion molecule 1 (VCAM1) Biomarker Activity (AID 2283033).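 As to outcome: cell-surface VCAM-1 protein measured by ELISA.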 As to conditions: primary human endothelial cells (HUVEC); actives raise or lower the signal. Summed up: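 Primary human umbilical vein endothelial cells were exposed to chemicals for 24 h, after which VCAM-1 was quantified by ELISA. Responses were fitted bidirectionally against DMSO as negative control and activity baseline.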

Read-out in assay [5]: Interferon-gamma inducible Protein 10 (IP10), CXCL10 (gene 3627)
Nature of the assay: BSK_BE3C_IP10: BioMAP Diversity Plus: BE3C Assay for Interferon-gamma inducible Protein 10 (IP10) Biomarker Activity (AID 2283034). As to conditions: primary human bronchial epithelial cells; actives raise or lower the signal. Summed up:
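Human primary bronchial epithelial cells were exposed to chemicals for 24 hours, after which IP-10 levels were measured by ELISA. Data were fitted bidirectionally against DMSO, which served as the negative control and activity baseline.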

Read-out in assay [6]: Monokine induced gamma interferon (MIG), CXCL9 (gene 4283)
Nature of the assay: BSK_BE3C_MIG: BioMAP Diversity Plus: BE3C Assay for Monokine induced gamma interferon (MIG) Biomarker Activity (AID 2283035).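 Also: MIG protein measured by ELISA in BE3C cultures after 24 h of dosing.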 As to conditions: primary human bronchial epithelial cells; actives raise or lower the signal. Summed up:
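MIG level was determined by ELISA after 24 h chemical treatment of primary human bronchial epithelial cells. Values were fitted bidirectionally with DMSO as the negative control and activity baseline.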

Read-out in assay [7]: Transforming growth factor beta 1 (TGFb1), TGFB1 (gene 7040)
Nature of the assay: BSK_BE3C_TGFb1: BioMAP Diversity Plus: BE3C Assay for Transforming growth factor beta 1 (TGFb1) Biomarker Activity (AID 2283036). As to conditions: primary human bronchial epithelial cells; actives raise or lower the signal. Summed up:
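Human primary bronchial epithelial cells (BE3C system) were dosed with chemical and TGF-b1 levels measured by ELISA at 24 h. Activity was fitted bidirectionally relative to DMSO negative control as baseline.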

Read-out in assay [8]: Plasminogen activator inhibitor-1 (PAI1), SERPINE1 (gene 5054)
Put plainly: BSK_BE3C_PAI1: BioMAP Diversity Plus: BE3C Assay for Plasminogen activator inhibitor-1 (PAI1) Biomarker Activity (AID 2283037). The note with it: primary human bronchial epithelial cells; actives raise or lower the signal. Summed up: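 Human primary bronchial epithelial cells were exposed to chemical for 24 h, then PAI-1 was quantified by ELISA. Activity was fitted bidirectionally relative to the DMSO negative control baseline.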

Read-out in assay [9]: urokinase plasminogen activator (uPA), PLAU (gene 5328)
Nature of the assay: BSK_BE3C_uPA: BioMAP Diversity Plus: BE3C Assay for urokinase plasminogen activator (uPA) Biomarker Activity (AID 2283038).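 As to outcome: uPA protein level quantified by ELISA in cell cultures; uPA read one day after compound addition.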 As to conditions: primary human bronchial epithelial cells; actives raise or lower the signal. Summed up:
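Human primary bronchial epithelial cells were exposed to chemical for 24 h, then uPA levels were measured by ELISA. Responses were fitted bidirectionally against DMSO as negative control and baseline. Parallel SRB staining of total protein gauged overt cytotoxicity.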

Read-out in assay [10]: Urokinase-type plasminogen activator receptor (uPAR), PLAUR (gene 5329)
Put plainly: BSK_BE3C_uPAR: BioMAP Diversity Plus: BE3C Assay for Urokinase-type plasminogen activator receptor (uPAR) Biomarker Activity (AID 2283039).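 Also: cells exposed to compound for one day before measurement.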 The note with it: primary human bronchial epithelial cells; actives raise or lower the signal. Summed up: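 Primary human bronchial epithelial cells were dosed with chemical and harvested 24 h later; uPAR was quantified by ELISA. Activity was fitted bidirectionally against DMSO as negative control and baseline.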

Several values for one entry are separate records, joined by “and”; a condition that tells them apart may be missing. Identical values can stand only once. The source holds several records for some structures; these can differ, active in one and inactive in another. Activity calls are given as the source filed them. The calls were made as follows: active = hit-call score of the fitted dose curve at least 0.9, where 1 is the maximum; inactive = score below 0.9.

Consider `CCCCCC1=CCCC1=O`, for which the outcome in assay [1], in assay [2], in [3], in [4], in [5] and in assay [6] was inactive. Moreover, the outcome in assay [7], in [8], in assay [9] and in [10] was inactive.

The term AC50 denotes the concentration giving half of the maximal activity seen. For the compound `Clc1cc(Cl)c(Cl)c(Cl)c1Cl`, the outcome in assay [1], in assay [2], in [3], in assay [5], in assay [6] and in assay [7] was inactive. Further, the outcome in [8], in [9] and in assay [10] was inactive. Besides, the concentration at half-maximal activity (AC50) in assay [4] is 20 µM (active).

Regarding `C[N+](C)(C)CCCNS(=O)(=O)C(F)(F)C(F)(F)C(F)(F)C(F)(F)C(F)(F)C(F)(F)C(F)(F)C(F)(F)F`, the result in [1], in assay [2], in assay [3], in assay [4], in assay [6] and in [8] was inactive. The result in assay [9] and in [10] was inactive. The AC50 was 54.8 µM (active) in assay [3]; 30 µM (active) and 43.7 µM (active) in assay [5]; 1.1 µM (active) in assay [9].

Turning to `C=CC(=O)OCC(C)OCC(C)OCC(C)OC(=O)C=C` (stereo unspecified), the AC50 was 31.1 µM (active) in assay [1], 13.6 µM (active) in assay [3], 10.1 µM (active) in assay [4] and 30.6 µM (active) in [5]. For the same compound, the result in assay [2], in [6], in assay [7], in assay [8], in assay [9] and in [10] was inactive.

With `CCCCC1C(=O)N(c2ccccc2)N(c2ccccc2)C1=O`, the result in assay [1], in assay [2], in [3], in [4], in assay [5] and in assay [6] was inactive. Further, the result in [7], in assay [8], in assay [9] and in [10] was inactive.

As for `CCOC(=O)C1=NOC(c2ccccc2)(c2ccccc2)C1`, the outcome in assay [1], in assay [2], in [3], in assay [4], in assay [5] and in assay [6] was inactive. Moreover, the outcome in assay [7], in assay [8], in assay [9] and in [10] was inactive.

For `CCCCCCC=O`, the result in [1], in assay [2], in assay [3], in assay [4], in assay [5] and in assay [6] was inactive. Also, the result in assay [7], in assay [8], in assay [9] and in [10] was inactive.

For `CC(Cl)COP(=O)(OCC(C)Cl)OCC(C)Cl` (stereo unspecified), the outcome in [1], in assay [2], in assay [3], in assay [4], in assay [5] and in assay [6] was inactive. For the same compound, the outcome in assay [7], in assay [8], in assay [9] and in assay [10] was inactive.

On to `CC=C(C)C(C)=O`, for which the outcome in [1], in assay [2], in assay [3], in assay [4], in assay [6] and in assay [7] was inactive. Besides, the result in [8], in assay [9] and in assay [10] was inactive. In [5], the AC50 was 20 µM (active).

With `C1CNCCN1`, the result in assay [1], in assay [2], in [3], in [4], in assay [5] and in assay [6] was inactive. Further, the outcome in assay [7], in assay [8], in [9] and in [10] was inactive.

`COc1ccc(C(=O)c2ccccc2)c(O)c1`: the result in assay [1], in assay [2], in [3], in assay [5], in assay [6] and in [7] was inactive. The result in [8], in [9] and in [10] was inactive. Moreover, the AC50 in assay [4] was 29.1 µM (active).

For `Fc1ccc(Br)cc1`, the outcome in assay [1], in assay [2], in assay [3], in [4], in [5] and in assay [6] was inactive. Besides, the result in assay [7], in [8], in assay [9] and in assay [10] was inactive.

Take `CCCCCCCCC(CO)CCCCCC` (stereo unspecified): the concentration at half-maximal activity (AC50) was 2.51 µM (active) in assay [1], 2.01 µM (active) in assay [5] and 1.36 µM (active) in [8]. Also, the result in [2], in [3], in assay [4], in assay [6], in assay [7] and in assay [9] was inactive. Besides, the outcome in assay [10] was inactive.

Take `CC(c1cc(C(C)(C)C)cc(C(C)(C)C)c1O)c1cc(C(C)(C)C)cc(C(C)(C)C)c1O`: the result in assay [1], in assay [2], in assay [3], in assay [4], in [5] and in assay [6] was inactive. The outcome in [7], in assay [8], in assay [9] and in [10] was inactive.

As for `C=CC(=O)OCCCCCCCC(C)C`, the result in assay [1], in assay [2], in assay [3], in assay [5], in assay [6] and in [7] was inactive. Also, the outcome in assay [8], in assay [9] and in [10] was inactive. The half-maximal activity concentration (AC50) in assay [4] was 15.7 µM (active).

The values are drawn from PubChem BioAssay (EPA / NIEHS).
